# Laboratory results: the OligoGym collection
# Target: PSMD14
# Assay: pooled miR-30 sensor sort-seq; sequence = guide strand
# Details: shRNA
# Also: reference of the scale not given here.
row,Sequence,sensor-assay potency score (higher = more potent)
1,TTAACATTTTTAACAGTGCCAG,-1.04
2,TAGTCCATGAATTAATGCCTGG,-1.08
3,TACATCCACATGTTCCTCCAAA,-0.84
4,TTTGTCTTGGTTCATGTCCTAA,-1.03
5,TTCTTCTACAGCCTTATTGTAA,-1.22

# Target: PSMG3
# Assay: as above
# Details: shRNA
row,Sequence,sensor-assay potency score (higher = more potent)
1,TCTTCTGCTTCGATATCACCAA,-0.805
2,TCTGTTTCCAGCTTCTTGAGAC,0.0937
3,TTTGTGGTGAGCACAGGCTTGC,-0.665
4,AACGCTACCAGGTTCTTTGCAA,0.042
5,TTCTCAAACACAAGCAACGATT,-1.54
6,TTGTCCTTCACGGCCACGGCGA,-1.48
7,TAAAAAAGAAATTTCCTCCTAC,0.923
8,TTCCAGCTTCTTGAGACACAAA,-1.35
9,TTGAGACACAAACGCTACCAGG,-0.891
10,ATGGATGAGAGGCTCATCCTGC,-1.3
11,TTTTGTGGTGAGCACAGGCTTG,-0.949
12,TGAGACACAAACGCTACCAGGT,-0.363

# Target: PSPH
# Assay: as above
# Details: shRNA
row,Sequence,sensor-assay potency score (higher = more potent)
1,TTTGGCGTTATCCTTGACTTGT,-1.02
2,TTATCCTTGACTTGTTGCCTGA,-0.324
3,TCTTCTCTGATGACCGTGCTGT,0.253
4,TGCTATGAGTCTCTGCACCTGC,0.0571
5,TCACTTTTCCTTTTCCACCAGA,-0.287
6,TAAGCAAACAGTATCAATCTGT,0.453
7,TAACTTGTAAAAATTCATCTGA,0.913
8,TTAAAGTAGAATTTCAGCCTAT,0.23
9,AAAACCTGCATATTCACCGTTA,0.263
10,AACCTGAACATTTCGCTCCTGT,0.681
11,TTGCTCTGCTATGAGTCTCTGC,-0.739

# Target: PSRC1
# Assay: as above
# Details: shRNA
row,Sequence,sensor-assay potency score (higher = more potent)
1,TTTCCCGCACTCTGTGTCCTGC,-0.995
2,TCGCTGGGAAACAGGAACCTTG,-1.78
3,TCGGACAGGACTATCCTTCAGC,-0.556
4,TAGGCTGAGCCTCACACCCTGG,-1.11
5,TATTTGTTCATTTCACTGCTGG,0.584
6,TCTGGAGTCACCAACACTGTTA,-0.586
7,TATCATTACTCCGGAGTCGAGG,-0.921
8,TTCGAGTTGACAGAGAATCCGG,0.0316
9,TTGACAGAGAATCCGGAGGTAG,-1.05
10,TTTGCTACTGAAGTCTTGCTTG,-0.274
11,TCGAGTTGACAGAGAATCCGGA,0.42
